Data on 40 molecules can be found in PubChem BioAssay (NCATS).

Records with an inconclusive call do not appear. Unmarked numbers belong to inactive results. Activity calls are given as the source filed them. Calls come from the whole dose curve; tested in HEK293 reporter line.
% is set by controls: 0 for no effect and ±100 for the full control effect; potency is the fitted concentration of half-maximal effect.

A short description of one experiment: qHTS for Inhibitors of the Functional Ribonucleoprotein Complex (vRNP) of Lassa (LASV) Arenavirus: LASV Primary Screen - GLuc reporter signal (AID 1347082). Note: nearly all actives have a fitted effect of over 60% in size. Conditions: LASV minigenome vRNP, Gaussia luciferase reporter; series mostly up to 57.5 µM; activity change, negative = inhibition: at the top concentration.
As for `CC(C)(C)[N+]([O-])=Cc1ccc(S(=O)(=O)O)cc1S(=O)(=O)O`, the “activity change, negative = inhibition” value was 5.85%.
On to `CCCCCC1CCCC(=O)O1` (stereo not given), for which the “activity change, negative = inhibition” value is 2.29% [at 115 µM].
Take `CCCC(=O)OC`: the “activity change, negative = inhibition” value was -14.9% [at 115 µM].
On the same count and under the same terms, next, `N[C@@H](CSS(=O)(=O)O)C(=O)O`: -14.4%.
The same measure, in the same setting: with `CC(C)=CCC/C(C)=C/COC=O` the figure was 2.5% [at 115 µM]; with `Nc1oc2ccccc2c1C(=O)Cc1ccccc1O[C@@H]1O[C@H](CO)[C@@H](O)[C@H](O)[C@H]1O`, 2.38%.
Same read-out and setting: next, `COc1cc(C2c3cc4c(c(O)c3CC3COC(=O)C32)OCO4)cc(OC)c1O` (stereo not given): -31.3%.
On to `O=Cc1ccc(O)cc1O`, for which the “activity change, negative = inhibition” value is 2.48%.
The same measure, in the same setting: with `O=C(O)[C@@H]1Cc2c([nH]c3ccccc23)C2CCC(=O)N21` (stereo not given in full) the figure was 2.27%; with `CCCCC[C@H](O)/C=C/[C@H]1OC(=O)C[C@H](O)[C@@H]1C/C=C\CCCC(=O)O`, 4.7% [at 5.82 µM]; with `Cc1[nH]c(C=C2C(=O)Nc3ccc(S(=O)(=O)N(C)c4cccc(Cl)c4)cc32)c(C)c1C(=O)N1CCN(C)CC1`, -22.4%.
Consider `O=C1c2ccccc2C(=O)c2c(O)ccc(O)c21`, for which the “activity change, negative = inhibition” value was -8.3%.
On the same count and under the same terms, next, `CC1(C)O[C@@H]2C[C@@H]3[C@H]4C[C@@H](F)C5=CC(=O)C=C[C@]5(C)[C@@]4(F)[C@@H](O)C[C@]3(C)[C@]2(C(=O)CO)O1`: 19.6%; `CC12CCC(C1)C(C)(C)C2O` (stereo not given): -17.2% [at 115 µM]; `C/C=C(\C)C(=O)O[C@H](c1cc2ccc(=O)oc2cc1OC)[C@@H](O)C(C)(C)O`: 3.16%.
On the same count and under the same terms, with `C=C(C)c1cc2c(ccc3ccc(=O)oc32)o1` the figure was 1.56%; with `COC(=O)c1c(C)cc(O)c(C)c1O`, 3.67%; with `CC(C)(O)c1ccc2c(c1)CCC1C(C)(C(=O)O)CCCC21C` (stereo not given), -2.54%.
Still for that read-out and setting: with `CC(=O)c1c(O)cc(O)cc1O` the figure was 2.94%.
For the molecule `COc1ccc([C@@H]2CC(=O)c3c(O)cc(O[C@@H]4OC(CO[C@@H]5OC(C)[C@H](O)[C@@H](O)[C@H]5O)[C@@H](O)[C@H](O)[C@H]4O)cc3O2)cc1O` (stereo not given in full), the “activity change, negative = inhibition” value was -0.669%.
Same read-out and setting: next, `COC(=O)c1ccc(N2CC3CNC(=O)C2(C(=O)OC)N3C)cc1` (stereo not given): 4.52%; `C=C1[C@H]2O[C@H]2[C@@H](OC(C)=O)[C@@]2(C)[C@@H](OC(C)=O)C[C@@H](OC(C)=O)[C@@](C)(O)[C@@H]2[C@@H](OC(C)=O)[C@@]2(O)[C@@H](C)C(=O)O[C@H]2[C@H]1Cl`: 0.424%.
Same read-out and setting: next, `CCCCCCCCCCCCC(=O)CCCCC(=O)O`: -7.09%.
Turning to `CC(C)C[C@H](NC(=O)c1cc2ccccc2s1)C(=O)N1CCN(C(=O)[C@H](CO)NS(=O)(=O)c2ccc(Cl)cc2Cl)CC1`, the “activity change, negative = inhibition” value is -14.1%.
Still for that read-out and setting: next, `CC[C@@H]1C=C(C)C[C@H](C)C[C@H](OC)[C@H]2O[C@@](O)(C(=O)C(=O)N3CCCC[C@@H]3C(=O)O[C@H](C(C)=C[C@@H]3CC[C@H](Cl)[C@H](OC)C3)[C@H](C)[C@@H](O)CC1=O)[C@H](C)C[C@H]2OC`: 8.76%; `Fc1ccc(C(c2ccc(F)cc2)N2CCN(CC=Cc3ccccc3)CC2)cc1`: -4.27%; `CC(C)CNC(=O)/C=C/C=C/CCCC/C=C/c1ccc2c(c1)OCO2`: 15.2%.
The same measure, in the same setting: next, `CC1CC2CCCC(O)=C2C(=O)O1` (stereo not given): 18%; `Cc1[nH]c(C=C2C(=O)Nc3ccccc32)c(C)c1CCC(=O)O`: -37.2%; `CC1=CCC(C(C)C)=CC1`: -15.8% [at 115 µM].
For the molecule `COc1cc2c(OC(C)=O)c3c(c(-c4ccc5c(c4)OCO5)c2cc1OC)C(=O)OC3`, the “activity change, negative = inhibition” value is 19.1%.
Same read-out and setting: with `Oc1cc(O)cc(C=Cc2ccc(O)c(O)c2)c1` the figure was 7.48%; with `COC(=O)c1cc(OC)cc(O)c1C(=O)c1c(O)cc(C)cc1O`, -10.4%.
Still for that read-out and setting: with `CC(=O)O[C@H]1C[C@@H]2CC[C@@]1(C)C2(C)C` the figure was -5.28% [at 115 µM]; with `C/C=C(/C)C(=O)O[C@@H]1[C@H](OC(=O)C=C(C)C)c2c(ccc3ccc(=O)oc23)OC1(C)C`, 4.83%.
Same read-out and setting: with `Cc1cc2c(c(C)c1CCO)C(=O)[C@H](C)C2` the figure was 3.74%.
Regarding `CCCCCCCCCCCCCCCCC`, the “activity change, negative = inhibition” value was -2.48% [at 115 µM].
On the same count and under the same terms, next, `COc1ccc(C=CC(=O)Nc2ccccc2C(=O)O)cc1OC`: -3.01%.
Still for that read-out and setting: next, `COC(=O)c1cc(=O)cc(C(=O)OC)o1`: 0.402%.
As for `COc1ccc(C[C@@H](C)[C@@H](C)Cc2ccc(OC)c(OC)c2)cc1OC`, the Potency was 21.7 µM (active).

A further experiment in a line: qHTS for Inhibitors of the Functional Ribonucleoprotein Complex (vRNP) of Lassa (LASV) Arenavirus: Viability assay - alamar blue signal for LASV Primary Screen (AID 1347083). Note: nearly all actives have a fitted effect of over 80% in size. The following applies: cell viability, alamar blue fluorescence (LASV minigenome counter-screen); series mostly up to 57.5 µM; activity change, negative = reduced viability: at the top concentration. On the technique in general: Quantitative high-throughput screening tests each substance at several concentrations.
With `CC(C)(C)[N+]([O-])=Cc1ccc(S(=O)(=O)O)cc1S(=O)(=O)O`, the “activity change, negative = reduced viability” value is -13.6%.
The same measure, in the same setting: with `CCCCCC1CCCC(=O)O1` (stereo not given) the figure was 0.0738% [at 115 µM].
The same measure, in the same setting: next, `CCCC(=O)OC`: 4.78% [at 115 µM]; `N[C@@H](CSS(=O)(=O)O)C(=O)O`: 19.4%.
On the same count and under the same terms, with `CC(C)=CCC/C(C)=C/COC=O` the figure was -0.165% [at 115 µM].
`Nc1oc2ccccc2c1C(=O)Cc1ccccc1O[C@@H]1O[C@H](CO)[C@@H](O)[C@H](O)[C@H]1O`: the “activity change, negative = reduced viability” value is -15.8%.
Same read-out and setting: next, `COc1cc(C2c3cc4c(c(O)c3CC3COC(=O)C32)OCO4)cc(OC)c1O` (stereo not given): -102%; `O=Cc1ccc(O)cc1O`: 2.53%.
The same measure, in the same setting: next, `O=C(O)[C@@H]1Cc2c([nH]c3ccccc23)C2CCC(=O)N21` (stereo not given in full): 18.3%.
The same measure, in the same setting: next, `CCCCC[C@H](O)/C=C/[C@H]1OC(=O)C[C@H](O)[C@@H]1C/C=C\CCCC(=O)O`: 8.43% [at 5.82 µM]; `Cc1[nH]c(C=C2C(=O)Nc3ccc(S(=O)(=O)N(C)c4cccc(Cl)c4)cc32)c(C)c1C(=O)N1CCN(C)CC1`: -18%; `O=C1c2ccccc2C(=O)c2c(O)ccc(O)c21`: 0.297%.
Turning to `CC1(C)O[C@@H]2C[C@@H]3[C@H]4C[C@@H](F)C5=CC(=O)C=C[C@]5(C)[C@@]4(F)[C@@H](O)C[C@]3(C)[C@]2(C(=O)CO)O1`, the “activity change, negative = reduced viability” value was -0.291%.
With `CC12CCC(C1)C(C)(C)C2O` (stereo not given), the “activity change, negative = reduced viability” value is -23.8% [at 115 µM].
The same measure, in the same setting: next, `C/C=C(\C)C(=O)O[C@H](c1cc2ccc(=O)oc2cc1OC)[C@@H](O)C(C)(C)O`: 15.3%.
For `C=C(C)c1cc2c(ccc3ccc(=O)oc32)o1`, the “activity change, negative = reduced viability” value was 6.86%.
As for `COC(=O)c1c(C)cc(O)c(C)c1O`, the “activity change, negative = reduced viability” value was -5.85%.
The same measure, in the same setting: next, `CC(C)(O)c1ccc2c(c1)CCC1C(C)(C(=O)O)CCCC21C` (stereo not given): -17.5%.
Same read-out and setting: with `CC(=O)c1c(O)cc(O)cc1O` the figure was 23.8%; with `COc1ccc([C@@H]2CC(=O)c3c(O)cc(O[C@@H]4OC(CO[C@@H]5OC(C)[C@H](O)[C@@H](O)[C@H]5O)[C@@H](O)[C@H](O)[C@H]4O)cc3O2)cc1O` (stereo not given in full), 5.56%.
Same read-out and setting: next, `COC(=O)c1ccc(N2CC3CNC(=O)C2(C(=O)OC)N3C)cc1` (stereo not given): 16.3%; `C=C1[C@H]2O[C@H]2[C@@H](OC(C)=O)[C@@]2(C)[C@@H](OC(C)=O)C[C@@H](OC(C)=O)[C@@](C)(O)[C@@H]2[C@@H](OC(C)=O)[C@@]2(O)[C@@H](C)C(=O)O[C@H]2[C@H]1Cl`: 8.41%.
For `CCCCCCCCCCCCC(=O)CCCCC(=O)O`, the “activity change, negative = reduced viability” value is 1.81%.
On the same count and under the same terms, next, `CC(C)C[C@H](NC(=O)c1cc2ccccc2s1)C(=O)N1CCN(C(=O)[C@H](CO)NS(=O)(=O)c2ccc(Cl)cc2Cl)CC1`: -26.7%; `CC[C@@H]1C=C(C)C[C@H](C)C[C@H](OC)[C@H]2O[C@@](O)(C(=O)C(=O)N3CCCC[C@@H]3C(=O)O[C@H](C(C)=C[C@@H]3CC[C@H](Cl)[C@H](OC)C3)[C@H](C)[C@@H](O)CC1=O)[C@H](C)C[C@H]2OC`: 2.99%.
As for `Fc1ccc(C(c2ccc(F)cc2)N2CCN(CC=Cc3ccccc3)CC2)cc1`, the “activity change, negative = reduced viability” value is -38.8%.
As to `CC(C)CNC(=O)/C=C/C=C/CCCC/C=C/c1ccc2c(c1)OCO2`, the “activity change, negative = reduced viability” value was 17.9%.
The same measure, in the same setting: next, `CC1CC2CCCC(O)=C2C(=O)O1` (stereo not given): 4.66%.
Regarding `Cc1[nH]c(C=C2C(=O)Nc3ccccc32)c(C)c1CCC(=O)O`, the Potency was 10.9 µM (active).
In the case of `CC1=CCC(C(C)C)=CC1`, the “activity change, negative = reduced viability” value is 13.5% [at 115 µM].
Still for that read-out and setting: with `COc1cc2c(OC(C)=O)c3c(c(-c4ccc5c(c4)OCO5)c2cc1OC)C(=O)OC3` the figure was -14%.
Still for that read-out and setting: next, `Oc1cc(O)cc(C=Cc2ccc(O)c(O)c2)c1`: -9.76%; `COC(=O)c1cc(OC)cc(O)c1C(=O)c1c(O)cc(C)cc1O`: 3.67%; `CC(=O)O[C@H]1C[C@@H]2CC[C@@]1(C)C2(C)C`: -3.58% [at 115 µM].
The same measure, in the same setting: with `C/C=C(/C)C(=O)O[C@@H]1[C@H](OC(=O)C=C(C)C)c2c(ccc3ccc(=O)oc23)OC1(C)C` the figure was 2.76%; with `Cc1cc2c(c(C)c1CCO)C(=O)[C@H](C)C2`, 2.65%.
Turning to `CCCCCCCCCCCCCCCCC`, the “activity change, negative = reduced viability” value is 1.45% [at 115 µM].
Take `COc1ccc(C=CC(=O)Nc2ccccc2C(=O)O)cc1OC`: the “activity change, negative = reduced viability” value is 5.06%.
Take `COC(=O)c1cc(=O)cc(C(=O)OC)o1`: the “activity change, negative = reduced viability” value was 21.7%.
As to `COc1ccc(C[C@@H](C)[C@@H](C)Cc2ccc(OC)c(OC)c2)cc1OC`, the Potency is 6.11 µM (active).
